Laboratory results from PubChem BioAssay AID1159580 (chemical genetic matrix, 2015).
The campaign covered roughly 5,500 compounds. About 2,000 (36%) were called active. Roughly 18% stayed inconclusive and do not appear here. Cut-off read from the data, not from the text of the source: active = normalized growth mostly below about 0.91 (no sharp cut-off); inconclusive = no clear call, values can overlap the other calls; inactive = mostly above about 0.92. This is one part of the list.

Assay: chemical genetic growth profiling, strain panel (AID 1159580);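 note: tested at 20 µM; growth read once vehicle control cultures reached saturation at 30 °C; 1 = growth at the plate median or of vehicle wells; lower values mean less growth of the strain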
Conditions: growth OD

Measured: normalized growth

C=CCC1(C(C)CCC)C(=O)N=C(S)NC1=O (configuration not stated)
inactive: S. cerevisiae deletion strains, locus YJR075W, strain HOC1, hits give low values 1.04 | S. cerevisiae deletion strains, locus YKL009W, strain mrt4, hits give low values 0.963 | S. cerevisiae deletion strains, locus YKL068W, hits give low values 0.969 | S. cerevisiae deletion strains, locus YKL085W, strain MDH1 (second series), hits give low values 0.983 | S. cerevisiae deletion strains, locus YKL085W, strain MDH1, hits give low values 0.983 | S. cerevisiae deletion strains, locus YKL160W, strain elf1, hits give low values 0.972 | S. cerevisiae deletion strains, locus YKL190W, strain CNB1, hits give low values 0.992 | S. cerevisiae deletion strains, locus YKR001C, strain vps1, hits give low values 0.993 | S. cerevisiae deletion strains, locus YKR026C, strain gcn3, hits give low values 0.925 | S. cerevisiae deletion strains, locus YKR091W, strain srl3, hits give low values 0.978 | S. cerevisiae deletion strains, locus YLL001W, strain dnm1, hits give low values 0.942 | S. cerevisiae deletion strains, locus YLL026W, hits give low values 0.994 | S. cerevisiae deletion strains, locus YLL041C, strain sdh2, hits give low values 0.974 | S. cerevisiae deletion strains, locus YLR027C, strain aat2, hits give low values 0.979 | S. cerevisiae deletion strains, locus YLR039C, strain RIC1, hits give low values 0.891 | S. cerevisiae deletion strains, locus YLR058C, strain SHM2, hits give low values 0.988 | S. cerevisiae deletion strains, locus YLR102C, strain apc9, hits give low values 0.966 | S. cerevisiae deletion strains, locus YLR113W, strain HOG1, hits give low values 0.977 | S. cerevisiae deletion strains, locus YLR221C, strain rsa3, hits give low values 1 | S. cerevisiae deletion strains, locus YLR258W, strain gsy2, hits give low values 0.967 | S. cerevisiae deletion strains, locus YLR262C, strain YPT6 (second series), hits give low values 0.905 | S. cerevisiae deletion strains, locus YLR262C, strain YPT6, hits give low values 0.853 | S. cerevisiae deletion strains, locus YLR268W, strain sec22, hits give low values 0.992 | S. cerevisiae deletion strains, locus YLR320W, strain mms22, hits give low values 1.01 | S. cerevisiae deletion strains, locus YLR330W, strain CHS5, hits give low values 0.979 | S. cerevisiae deletion strains, locus YLR342W, strain FKS1 (second series), hits give low values 0.916 | S. cerevisiae deletion strains, locus YLR342W, strain FKS1, hits give low values 0.978 | S. cerevisiae deletion strains, locus YLR357W, strain rsc2, hits give low values 0.978 | S. cerevisiae deletion strains, locus YLR370C, strain arc18, hits give low values 0.99 | S. cerevisiae deletion strains, locus YLR371W, strain rom2, hits give low values 0.957 | S. cerevisiae deletion strains, locus YLR384C, strain iki3, hits give low values 0.944 | S. cerevisiae deletion strains, locus YLR418C, strain cdc73, hits give low values 1.04 | S. cerevisiae deletion strains, locus YML016C, strain PPZ1, hits give low values 0.994 | S. cerevisiae deletion strains, locus YML032C, strain rad52, hits give low values 0.957 | S. cerevisiae deletion strains, locus YML120C, strain ndi1, hits give low values 0.988 | S. cerevisiae deletion strains, locus YML124C, strain tub3, hits give low values 0.981 | S. cerevisiae deletion strains, locus YMR058W, strain fet3, hits give low values 0.977 | S. cerevisiae deletion strains, locus YMR078C, strain ctf18, hits give low values 0.972 | S. cerevisiae deletion strains, locus YMR125W, strain sto1, hits give low values 0.923 | S. cerevisiae deletion strains, locus YMR129W, hits give low values 0.978 | S. cerevisiae deletion strains, locus YMR205C, strain PFK2, hits give low values 0.965 | S. cerevisiae deletion strains, locus YMR223W, strain ubp8, hits give low values 0.979 | S. cerevisiae deletion strains, locus YMR231W, strain pep5, hits give low values 0.963 | S. cerevisiae deletion strains, locus YMR263W, strain SAP30, hits give low values 1.01 | S. cerevisiae deletion strains, locus YMR307W, strain GAS1, hits give low values 1.02 | S. cerevisiae deletion strains, locus YNL067W, strain RPL9B, hits give low values 1.02 | S. cerevisiae deletion strains, locus YNL071W, strain lat1, hits give low values 1 | S. cerevisiae deletion strains, locus YNL128W, strain TEP1, hits give low values 1.01 | S. cerevisiae deletion strains, locus YNL153C, strain GIM3, hits give low values 1.03 | S. cerevisiae deletion strains, locus YNL183C, strain NPR1, hits give low values 0.929 | S. cerevisiae deletion strains, locus YNL209W, strain ssb2, hits give low values 0.976 | S. cerevisiae deletion strains, locus YNL233W, strain BNI4, hits give low values 1.03 | S. cerevisiae deletion strains, locus YNL248C, strain rpa49, hits give low values 0.914 | S. cerevisiae deletion strains, locus YNL250W, strain rad50, hits give low values 0.963 | S. cerevisiae deletion strains, locus YNL271C, strain bni1, hits give low values 0.98 | S. cerevisiae deletion strains, locus YNL298W, strain CLA4, hits give low values 0.978 | S. cerevisiae deletion strains, locus YNL307C, strain MCK1, hits give low values 0.961 | S. cerevisiae deletion strains, locus YNL322C, strain KRE1 (second series), hits give low values 0.969 | S. cerevisiae deletion strains, locus YNL322C, strain KRE1, hits give low values 0.989 | S. cerevisiae deletion strains, locus YNR049C, strain mso1, hits give low values 0.97 | S. cerevisiae deletion strains, locus YNR052C, strain pop2, hits give low values 0.995 | S. cerevisiae deletion strains, locus YOL006C, strain TOP1, hits give low values 1.06 | S. cerevisiae deletion strains, locus YOL012C, strain htz1 1.08 | S. cerevisiae deletion strains, locus YOL147C, strain pex11, hits give low values 0.99 | S. cerevisiae deletion strains, locus YOR001W, strain rrp6, hits give low values 0.952 | S. cerevisiae deletion strains, locus YOR061W, strain CKA2, hits give low values 0.99 | S. cerevisiae deletion strains, locus YOR069W, strain VPS5, hits give low values 0.974 | S. cerevisiae deletion strains, locus YOR070C, strain gyp1, hits give low values 0.991 | S. cerevisiae deletion strains, locus YOR080W, strain dia2, hits give low values 0.959 | S. cerevisiae deletion strains, locus YOR083W, strain WHI5, hits give low values 0.976 | S. cerevisiae deletion strains, locus YOR106W, strain vam3, hits give low values 0.941 | S. cerevisiae deletion strains, locus YOR136W, strain idh2, hits give low values 0.993 | S. cerevisiae deletion strains, locus YOR144C, strain elg1, hits give low values 0.991 | S. cerevisiae deletion strains, locus YOR184W, strain ser1, hits give low values 0.949 | S. cerevisiae deletion strains, locus YOR231W, strain MKK1, hits give low values 0.984 | S. cerevisiae deletion strains, locus YOR265W, strain rbl2, hits give low values 0.976 | S. cerevisiae deletion strains, locus YOR270C, strain vph1, hits give low values 0.912 | S. cerevisiae deletion strains, locus YOR290C, strain snf2, hits give low values 0.996 | S. cerevisiae deletion strains, locus YOR316C, strain cot1, hits give low values 0.981 | S. cerevisiae deletion strains, locus YPL051W, strain arl3, hits give low values 0.979 | S. cerevisiae deletion strains, locus YPL055C, strain LGE1, hits give low values 1.02 | S. cerevisiae deletion strains, locus YPL078C, strain atp4, hits give low values 0.937 | S. cerevisiae deletion strains, locus YPL106C, strain sse1, hits give low values 0.988 | S. cerevisiae deletion strains, locus YPL240C, strain hsp82, hits give low values 0.97 | S. cerevisiae deletion strains, locus YPL241C, strain CIN2, hits give low values 0.99 | S. cerevisiae deletion strains, locus YPL256C, strain CLN2, hits give low values 0.996 | S. cerevisiae deletion strains, locus YPR119W, strain clb2, hits give low values 0.99 | S. cerevisiae deletion strains, locus YPR141C, strain kar3, hits give low values 0.977 | S. cerevisiae deletion strains, locus YPR163C, strain tif3, hits give low values 0.985 | S. cerevisiae deletion strains, locus YPR167C, strain met16, hits give low values 0.981 | S. cerevisiae deletion strains, strain wtn01, hits give low values 0.98 | S. cerevisiae strains, strain wild type, hits give low values 0.986
